Measured values reported in PubChem BioAssay (Tox21).
Records with an inconclusive call do not appear. Calls of active or inactive are those of the source. Calls follow the shape of the dose curve; as a rule, active = well fitted curve in the direction sought with a large enough effect in the repeat runs; inconclusive = weak or mixed curves; inactive = no such curve, though single readings can be large; an effect the other way counts as inactive or inconclusive.

What was measured:
[1] = qHTS RealTime-Glo MT Cell Viability Assay in HepG2 cells - 40 hour (AID 1224870); also: nearly all actives have a fitted effect of over 50% in size
Summary of the method: (§1)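 HepG2 cells (600/well) mixed with RealTime-Glo MT reagent, settled 5 h at 37 C/5% CO2 before compound addition. Nonlytic NanoLuc luminescence from viable-cell prosubstrate reduction read repeatedly during 40 h treatment at 37 C.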

[2] = A CellTox Green Cytotoxicity Assay to monitor cytotoxicity in HEK293 cells - 40 hour (AID 1224871); also: nearly all actives have a fitted effect of over 45% in size
Summary of the method: (§2)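 HEK293 cells, 600/well, were preincubated 5 hours and then exposed to compounds at 37 C for up to 40 hours. A cell-impermeant cyanine dye staining dead-cell DNA was read by fluorescence at 0, 8, 16, 24, 32 and 40 h time points.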

[3] = qHTS RealTime-Glo MT Cell Viability Assay in HEK293 cells - 16 hour (AID 1224872); also: top concentration of the series differs between compounds; nearly all actives have a fitted effect of over 50% in size
Summary of the method: (§3)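 Nonlytic real-time viability readout: viable cells convert prosubstrate to NanoLuc substrate, giving luminescence proportional to live cell number. HEK293, 600 cells/well, compound added after 5 h, continuous culture at 37 C.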

[4] = qHTS RealTime-Glo MT Cell Viability Assay in HepG2 cells - 8 hour (AID 1224873); also: nearly all actives have a fitted effect of over 55% in size
Summary of the method: as §1

[5] = qHTS RealTime-Glo MT Cell Viability Assay in HEK293 cells - 40 hour (AID 1224874); conditions: RealTime-Glo luminescence; max response: active compounds read low; also: nearly all actives have a fitted effect of over 50% in size
Summary of the method: (§4)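 600 cells/well were plated with the nonlytic NanoLuc/prosubstrate reagent, pre-incubated 5 h, then given 23 nL of compound in DMSO. Incubation at 37 C for 40 h, with luminescence from viable-cell-reduced substrate read repeatedly from 0 h.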

[6] = A CellTox Green Cytotoxicity Assay to monitor cytotoxicity in HEK293 cells - 24 hour (AID 1224875); also: series mostly up to about 77 µM; nearly all actives have a fitted effect of over 45% in size
Summary of the method: as §2

[7] = A CellTox Green Cytotoxicity Assay to monitor cytotoxicity in HepG2 cells - 16 hour (AID 1224876); also: nearly all actives have a fitted effect of over 45% in size
Summary of the method: (§5)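 HepG2 cells, 600/well, preincubated 5 h with CellTox Green dye, then exposed to Tox21 compounds in DMSO at 37 C for up to 40 h. Dead-cell DNA fluorescence read at the indicated time point.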

[8] = qHTS RealTime-Glo MT Cell Viability Assay in HepG2 cells - 32 hour (AID 1224877); also: nearly all actives have a fitted effect of over 55% in size
Summary of the method: (§6)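 Luminescence read-out: viable HepG2 cells reduce a prosubstrate to a NanoLuc substrate, giving a signal proportional to live cell number. Reads taken at 0, 8, 16, 24, 32 and 40 h of compound exposure at 37 C.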

[9] = A CellTox Green Cytotoxicity Assay to monitor cytotoxicity in HepG2 cells - 24 hour (AID 1224878); also: nearly all actives have a fitted effect of over 45% in size
Summary of the method: as §5

[10] = A CellTox Green Cytotoxicity Assay to monitor cytotoxicity in HepG2 cells - 40 hour (AID 1224879); also: nearly all actives have a fitted effect of over 40% in size
Summary of the method: as §5

[11] = qHTS RealTime-Glo MT Cell Viability Assay in HEK293 cells - 0 hour (AID 1224880)
Summary of the method: as §4

[12] = A CellTox Green Cytotoxicity Assay to monitor cytotoxicity in HEK293 cells - 32 hour (AID 1224881); also: nearly all actives have a fitted effect of over 40% in size
Summary of the method: as §2

[13] = A CellTox Green Cytotoxicity Assay to monitor cytotoxicity in HepG2 cells - 0 hour (AID 1224882); also: nearly all actives have a fitted effect of over 35% in size
Summary of the method: as §5

[14] = A CellTox Green Cytotoxicity Assay to monitor cytotoxicity in HepG2 cells - 32 hour (AID 1224883); also: nearly all actives have a fitted effect of over 50% in size
Summary of the method: as §5

[15] = A CellTox Green Cytotoxicity Assay to monitor cytotoxicity in HEK293 cells - 8 hour (AID 1224884); also: nearly all actives have a fitted effect of over 35% in size
Summary of the method: as §2

[16] = qHTS RealTime-Glo MT Cell Viability Assay in HepG2 cells - 16 hour (AID 1224885); also: nearly all actives have a fitted effect of over 50% in size
Summary of the method: as §6

[17] = qHTS RealTime-Glo MT Cell Viability Assay in HEK293 cells - 8 hour (AID 1224887)
Summary of the method: as §4

[18] = A CellTox Green Cytotoxicity Assay to monitor cytotoxicity in HEK293 cells - 16 hour (AID 1224888); also: nearly all actives have a fitted effect of over 35% in size
Summary of the method: as §2

[19] = qHTS RealTime-Glo MT Cell Viability Assay in HepG2 cells - 0 hour (AID 1224889); also: nearly all actives have a fitted effect of over 50% in size
Summary of the method: as §6

[20] = qHTS RealTime-Glo MT Cell Viability Assay in HEK293 cells - 24 hour (AID 1224886)
Summary of the method: as §3
% is scaled to controls: 0 for no effect and ±100 for the full control effect.

Oc1ccccc1C=NCc1ccccc1
inactive: Potency [1] | Potency [2] | Potency [3] | outcome [4] | max response [5] 1.18% | Potency [6] | Potency [7] | Potency [8] | Potency [9] | Potency [10] | outcome [11] | Potency [12] | Potency [13] | Potency [14] | Potency [15] | outcome [16] | Potency [17] | Potency [18] | Potency [19]

N#Cc1ccc(C(c2ccc(C#N)cc2)n2cncn2)cc1
inactive: Potency [1] | Potency [2] | Potency [3] | outcome [4] | max response [5] -0.518% | Potency [6] | Potency [7] | Potency [8] | Potency [9] | Potency [10] | outcome [11] | Potency [12] | Potency [13] | Potency [14] | Potency [15] | outcome [16] | Potency [20] | Potency [17] | Potency [19]

COC(=O)/C=C(/C)N
inactive: Potency [1] | Potency [2] | Potency [3] | outcome [4] | max response [5] 5.09% | Potency [6] | Potency [7] | Potency [8] | Potency [9] | Potency [10] | outcome [11] | Potency [12] | Potency [13] | Potency [14] | Potency [15] | outcome [16] | Potency [20] | Potency [17] | Potency [19]

Cc1c[nH]c(=S)[nH]c1=O
inactive: Potency [1] | Potency [2] | Potency [3] | outcome [4] | max response [5] 22.1% | Potency [6] | Potency [7] | Potency [8] | Potency [9] | Potency [10] | outcome [11] | Potency [12] | Potency [13] | Potency [14] | Potency [15] | outcome [16] | Potency [17] | Potency [18] | Potency [19]

OCCN(CCO)CCN(CCO)CCO
inactive: Potency [1] | Potency [2] | Potency [3] | outcome [4] | max response [5] -1.3% | Potency [6] | Potency [7] | Potency [8] | Potency [9] | Potency [10] | outcome [11] | Potency [12] | Potency [13] | Potency [14] | Potency [15] | outcome [16] | Potency [20] | Potency [17] | Potency [19]

CCCCCCCCCC#N
inactive: Potency [1] | Potency [2] | Potency [3] | outcome [4] | max response [5] 0.388% | Potency [6] | Potency [7] | Potency [8] | Potency [9] | Potency [10] | outcome [11] | Potency [12] | Potency [13] | Potency [14] | Potency [15] | outcome [16] | Potency [20] | Potency [17] | Potency [18] | Potency [19]

OCCN(CCO)c1ccccc1
inactive: Potency [1] | Potency [2] | Potency [3] | outcome [4] | max response [5] 1.89% | Potency [6] | Potency [7] | Potency [8] | Potency [9] | Potency [10] | outcome [11] | Potency [12] | Potency [13] | Potency [14] | Potency [15] | outcome [16] | Potency [20] | Potency [17] | Potency [18] | Potency [19]

O=CCCc1ccccc1
inactive: Potency [1] | Potency [2] | Potency [3] | outcome [4] | max response [5] 4.45% | Potency [6] | Potency [7] | Potency [8] | Potency [9] | Potency [10] | outcome [11] | Potency [12] | Potency [13] | Potency [14] | Potency [15] | outcome [16] | Potency [20] | Potency [17] | Potency [18] | Potency [19]

C[C@]12C(=O)OC(=O)[C@H]1[C@H]1C=C[C@@H]2C1
inactive: Potency [1] | Potency [2] | Potency [3] | outcome [4] | max response [5] 10.7% | Potency [6] | Potency [7] | Potency [8] | Potency [9] | Potency [10] | outcome [11] | Potency [12] | Potency [13] | Potency [14] | Potency [15] | outcome [16] | Potency [20] | Potency [17] | Potency [18] | Potency [19]

Cc1cccc(C)c1NC(=O)CN1CCCCCC1
inactive: Potency [1] | Potency [2] | Potency [3] | outcome [4] | max response [5] 5.59% | Potency [6] | Potency [7] | Potency [8] | Potency [9] | Potency [10] | outcome [11] | Potency [12] | Potency [13] | Potency [14] | Potency [15] | outcome [16] | Potency [17] | Potency [18] | Potency [19]

CN(CC1(C)CCCO1)S(=O)(=O)c1ccc(Cl)c(S(N)(=O)=O)c1 (centres undefined)
inactive: Potency [1] | Potency [2] | Potency [3] | outcome [4] | max response [5] 2.08% | Potency [6] | Potency [7] | Potency [8] | Potency [9] | Potency [10] | outcome [11] | Potency [12] | Potency [13] | Potency [14] | Potency [15] | outcome [16] | Potency [20] | Potency [17] | Potency [18] | Potency [19]

Cc1c(C(=O)NCCO)[n+](=O)c2ccccc2n1[O-]
inactive: Potency [1] | Potency [2] | Potency [3] | outcome [4] | max response [5] 0.805% | Potency [6] | Potency [7] | Potency [8] | Potency [9] | Potency [10] | outcome [11] | Potency [12] | Potency [13] | Potency [14] | Potency [15] | outcome [16] | Potency [20] | Potency [17] | Potency [18] | Potency [19]
